Laboratory results: PubChem BioAssay AID1159580 (chemical genetic matrix, 2015)
In all, about 5,500 compounds went through this assay and about 2,000 (36%) were called active. Another 18% or so got no clear call; they are omitted. Cut-off read from the data, not from the text of the source: active = normalized growth mostly below about 0.91 (no sharp cut-off); inconclusive = no clear call, values can overlap the other calls; inactive = mostly above about 0.92. Some of the results follow.

Experiment: chemical genetic growth profiling, strain panel (AID 1159580);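 note: tested at 20 µM; growth read once vehicle control cultures reached saturation at 30 °C; 1 = growth at the plate median or of vehicle wells; lower values mean less growth of the strain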
Conditions: S. cerevisiae deletion strains, growth OD

Measured: normalized growth

CN1Cc2c(ccc3c2OCO3)C2C(O)Cc3cc4c(cc3C21)OCO4 (stereo not given)
inactive: locus YAL013W, strain DEP1, active compounds read low 0.992 | locus YBR021W, strain FUR4, active compounds read low 0.939 | locus YBR229C, strain ROT2, active compounds read low 1 | locus YCL029C, strain bik1, active compounds read low 1.03 | locus YDL035C, strain GPR1, active compounds read low 0.985 | locus YDL074C, strain BRE1, active compounds read low 0.982 | locus YDL101C, strain DUN1, active compounds read low 0.996 | locus YDL134C, strain PPH21, active compounds read low 0.977 | locus YDL185W, strain tfp1, active compounds read low 1.02 | locus YDL192W, strain arf1, active compounds read low 0.999 | locus YDR101C, strain arx1, active compounds read low 0.999 | locus YDR162C, strain NBP2, active compounds read low 0.991 | locus YDR318W, strain mcm21, active compounds read low 0.998 | locus YDR388W, active compounds read low 0.987 | locus YDR502C, strain sam2, active compounds read low 0.984 | locus YEL061C, strain CIN8, active compounds read low 0.992 | locus YER110C, active compounds read low 1.01 | locus YER155C, strain BEM2, active compounds read low 0.997 | locus YER167W, strain BCK2, active compounds read low 0.989 | locus YGL078C, strain dbp3, active compounds read low 1.02 | locus YGL086W, strain mad1, active compounds read low 0.989 | locus YGL248W, strain PDE1, active compounds read low 0.995 | locus YGR078C, strain PAC10, active compounds read low 0.998 | locus YGR135W, strain pre9, active compounds read low 0.98 | locus YGR252W, strain gcn5, active compounds read low 0.96 | locus YHR030C, strain SLT2, active compounds read low 0.999 | locus YHR079C, strain IRE1 (second series), active compounds read low 1.01 | locus YHR094C, strain hxt1, active compounds read low 1.01 | locus YHR129C, strain ARP1, active compounds read low 0.994 | locus YHR200W, strain rpn10, active compounds read low 1 | locus YIL066C, strain RNR3, active compounds read low 1 | locus YIL073C, strain SPO22, active compounds read low 1.04 | locus YIL125W, strain kgd1, active compounds read low 1.02 | locus YIR030C, strain dcg1, active compounds read low 1 | locus YJL095W, strain BCK1, active compounds read low 0.985 | locus YJL134W, strain LCB3, active compounds read low 1.01 | locus YJL168C, strain set2, active compounds read low 1 | locus YJL187C, strain SWE1 (second series), active compounds read low 1 | locus YJR043C, strain POL32, active compounds read low 1.01 | locus YJR075W, strain HOC1, active compounds read low 0.983 | locus YKL009W, strain mrt4, active compounds read low 1.01 | locus YKL068W, active compounds read low 1 | locus YKL085W, strain MDH1 (second series), active compounds read low 1.01 | locus YKL085W, strain MDH1, active compounds read low 1.01 | locus YKL190W, strain CNB1, active compounds read low 0.988 | locus YKR001C, strain vps1, active compounds read low 0.997 | locus YLR039C, strain RIC1, active compounds read low 0.977 | locus YLR058C, strain SHM2, active compounds read low 0.992 | locus YLR102C, strain apc9, active compounds read low 1.01 | locus YLR262C, strain YPT6, active compounds read low 0.981 | locus YLR268W, strain sec22, active compounds read low 1 | locus YLR330W, strain CHS5, active compounds read low 1.01 | locus YLR342W, strain FKS1 (second series), active compounds read low 0.982 | locus YLR371W, strain rom2, active compounds read low 1.01 | locus YLR418C, strain cdc73, active compounds read low 0.956 | locus YML016C, strain PPZ1, active compounds read low 1 | locus YML032C, strain rad52, active compounds read low 0.991 | locus YML124C, strain tub3, active compounds read low 1.02 | locus YMR078C, strain ctf18, active compounds read low 1.01 | locus YMR223W, strain ubp8, active compounds read low 0.998 | locus YMR307W, strain GAS1, active compounds read low 0.95 | locus YNL067W, strain RPL9B, active compounds read low 0.994 | locus YNL128W, strain TEP1, active compounds read low 0.996 | locus YNL233W, strain BNI4, active compounds read low 1 | locus YNL250W, strain rad50, active compounds read low 1.02 | locus YNL271C, strain bni1, active compounds read low 1.02 | locus YNL298W, strain CLA4, active compounds read low 1.03 | locus YNL307C, strain MCK1, active compounds read low 1.02 | locus YNL322C, strain KRE1, active compounds read low 0.999 | locus YNR052C, strain pop2, active compounds read low 0.997 | locus YOL006C, strain TOP1, active compounds read low 0.92 | locus YOL012C, strain htz1 1.21 | locus YOL147C, strain pex11, active compounds read low 1 | locus YOR061W, strain CKA2, active compounds read low 1 | locus YOR069W, strain VPS5, active compounds read low 1 | locus YOR136W, strain idh2, active compounds read low 1.04 | locus YOR144C, strain elg1, active compounds read low 1.01 | locus YOR184W, strain ser1, active compounds read low 0.984 | locus YOR316C, strain cot1, active compounds read low 1.01 | locus YPL055C, strain LGE1, active compounds read low 0.978 | locus YPR119W, strain clb2, active compounds read low 1.01 | locus YPR141C, strain kar3, active compounds read low 1.01 | locus YPR163C, strain tif3, active compounds read low 1.04 | locus YPR167C, strain met16, active compounds read low 1.01 | strain wtn01, active compounds read low 1
